# Targets with a hit are over-represented here; the source holds about 7,900 in all. About 0.6% of all pairs of compound and target were hits. A number with no mark means an inactive call.
# Experiments:
# Test in all cases: log2 fold change, soluble protein after heating vs DMSO (PISA); higher = thermal stabilisation; K562 cells, 10 uM, 30 min; active = over 0.2 and 3.5 SD of the protein, either way, in both replicates (recomputed)
# [1] = compound: Cc1ccc(NC(=O)c2ccc(CN3CC[C@H](N(C)C)C3)c(C(F)(F)F)c2)cc1Nc1nccc(-c2cncnc2)n1 [bafetinib]
# Procedure, shortened: (§1)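 For each measurement, 10 μM compound was applied for 30 min to K562 cells at 2×10^6 cells/mL. Aliquots were heated for 3 min across 48°C-58°C, pooled, and extracted in PBS with 0.5% NP-40 at 4°C; the supernatant after 21,000xg for 90 min was soluble protein. This was quantified by TMTpro 16plex LC-MS/MS with channel sums equalised, and thermal stability was reported relative to control samples from duplicates, on a log2 fold-change scale.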
# [2] = compound: Cc1cccc(CC(=O)N2CCc3c2ccc(-c2cn(C)c4ncnc(N)c24)c3F)n1
# Procedure, shortened: as §1
# [3] = compound: Cc1cn(-c2cc(NC(=O)c3ccc(C)c(Nc4nccc(-c5cccnc5)n4)c3)cc(C(F)(F)F)c2)cn1 [nilotinib]
# Procedure, shortened: as §1
# [4] = compound: Cc1nc(Nc2n[nH]c3c2CN(C(=O)N[C@H](CN(C)C)c2ccccc2)C3(C)C)c2sccc2n1
# Procedure, shortened: as §1
# [5] = compound: Cc1nc(Nc2ncc(C(=O)Nc3c(C)cccc3Cl)s2)cc(N2CCN(CCO)CC2)n1 [dasatinib]
# Procedure, shortened: as §1
# [6] = compound: Cc1ncc(-c2ccnc(Nc3ccc(S(C)(=O)=O)cc3)n2)n1C(C)C
# Procedure, shortened: as §1
# [7] = compound: Cn1cc(-c2ccc3c(c2)CCN3C(=O)Cc2cccc(C(F)(F)F)c2)c2c(N)ncnc21
# Procedure, shortened: as §1
# [8] = compound: Cn1cc(-c2ccc3nnc(C(F)(F)c4ccc5ncccc5c4)n3n2)cn1
# Procedure, shortened: as §1
# [9] = compound: Cn1cncc1[C@@](N)(c1ccc(Cl)cc1)c1ccc2c(c1)c(-c1cccc(Cl)c1)cc(=O)n2C [tipifarnib]
# Procedure, shortened: as §1
# [10] = compound: FC(F)(F)c1ccc(/C=C/c2nc(COc3ccc(CCCCn4ccnn4)cc3)co2)cc1 [mubritinib]
# Procedure, shortened: as §1
# UniProt A4D2B0, sequence (A4D2B0 whole entry, looked up): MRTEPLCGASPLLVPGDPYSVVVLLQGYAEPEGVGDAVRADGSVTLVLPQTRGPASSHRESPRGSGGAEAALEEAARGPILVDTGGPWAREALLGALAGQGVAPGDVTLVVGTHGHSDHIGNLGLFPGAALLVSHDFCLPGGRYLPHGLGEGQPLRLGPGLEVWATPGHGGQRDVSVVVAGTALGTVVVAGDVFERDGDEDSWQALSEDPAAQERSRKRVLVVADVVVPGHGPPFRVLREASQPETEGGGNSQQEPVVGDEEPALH
# UniProt P33947, sequence (P33947 whole entry, looked up): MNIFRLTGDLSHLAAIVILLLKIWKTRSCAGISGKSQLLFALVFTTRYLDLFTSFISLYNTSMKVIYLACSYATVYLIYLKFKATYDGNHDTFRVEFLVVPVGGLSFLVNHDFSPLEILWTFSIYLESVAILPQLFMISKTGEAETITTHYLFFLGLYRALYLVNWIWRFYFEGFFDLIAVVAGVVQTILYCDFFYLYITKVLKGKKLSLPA
# UniProt Q8IVT5, sequence (Q8IVT5 whole entry, looked up): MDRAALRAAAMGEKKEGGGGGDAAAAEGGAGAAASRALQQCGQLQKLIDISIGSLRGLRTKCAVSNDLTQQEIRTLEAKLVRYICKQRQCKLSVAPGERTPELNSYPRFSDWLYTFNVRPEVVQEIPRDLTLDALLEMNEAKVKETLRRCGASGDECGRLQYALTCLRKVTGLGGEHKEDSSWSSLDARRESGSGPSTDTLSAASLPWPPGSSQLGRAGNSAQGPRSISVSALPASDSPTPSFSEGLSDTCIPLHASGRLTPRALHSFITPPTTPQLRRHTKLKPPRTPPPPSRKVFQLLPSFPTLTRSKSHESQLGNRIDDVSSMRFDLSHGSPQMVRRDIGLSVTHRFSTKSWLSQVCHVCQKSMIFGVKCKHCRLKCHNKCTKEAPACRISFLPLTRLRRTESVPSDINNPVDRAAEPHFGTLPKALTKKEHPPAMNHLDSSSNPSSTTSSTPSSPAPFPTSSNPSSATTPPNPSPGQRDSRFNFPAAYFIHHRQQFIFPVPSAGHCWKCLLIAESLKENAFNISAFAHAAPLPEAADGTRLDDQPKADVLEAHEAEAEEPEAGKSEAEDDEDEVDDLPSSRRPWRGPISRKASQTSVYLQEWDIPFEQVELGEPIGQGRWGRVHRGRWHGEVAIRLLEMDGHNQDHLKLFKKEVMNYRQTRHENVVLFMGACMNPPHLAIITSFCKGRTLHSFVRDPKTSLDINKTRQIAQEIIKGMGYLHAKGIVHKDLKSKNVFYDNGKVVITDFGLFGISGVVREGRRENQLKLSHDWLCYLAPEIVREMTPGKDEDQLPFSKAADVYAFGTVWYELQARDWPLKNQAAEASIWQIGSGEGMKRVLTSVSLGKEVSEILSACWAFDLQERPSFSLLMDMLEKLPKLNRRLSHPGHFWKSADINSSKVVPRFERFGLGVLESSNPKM
# UniProt Q7L590, sequence (Q7L590 whole entry, looked up): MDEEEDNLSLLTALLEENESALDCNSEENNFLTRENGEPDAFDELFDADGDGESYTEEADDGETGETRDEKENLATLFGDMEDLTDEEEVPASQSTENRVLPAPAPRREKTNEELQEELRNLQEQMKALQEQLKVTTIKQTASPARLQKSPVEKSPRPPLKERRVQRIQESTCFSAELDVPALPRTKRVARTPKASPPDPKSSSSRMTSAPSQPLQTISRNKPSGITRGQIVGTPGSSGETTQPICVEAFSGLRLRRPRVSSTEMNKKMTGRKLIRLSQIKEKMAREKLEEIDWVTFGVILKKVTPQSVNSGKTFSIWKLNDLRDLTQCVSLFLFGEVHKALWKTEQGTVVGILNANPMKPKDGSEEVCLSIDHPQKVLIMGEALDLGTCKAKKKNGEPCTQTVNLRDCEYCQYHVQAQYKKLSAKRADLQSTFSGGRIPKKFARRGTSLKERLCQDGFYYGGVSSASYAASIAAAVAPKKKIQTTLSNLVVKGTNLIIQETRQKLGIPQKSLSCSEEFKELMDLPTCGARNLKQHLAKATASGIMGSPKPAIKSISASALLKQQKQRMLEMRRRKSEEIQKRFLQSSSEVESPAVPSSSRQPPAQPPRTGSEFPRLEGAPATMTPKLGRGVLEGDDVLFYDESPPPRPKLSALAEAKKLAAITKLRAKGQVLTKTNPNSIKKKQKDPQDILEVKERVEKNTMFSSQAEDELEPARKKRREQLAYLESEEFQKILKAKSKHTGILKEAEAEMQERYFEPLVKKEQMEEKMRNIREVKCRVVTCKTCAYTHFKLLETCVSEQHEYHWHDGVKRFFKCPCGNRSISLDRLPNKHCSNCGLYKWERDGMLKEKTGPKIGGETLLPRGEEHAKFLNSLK
# UniProt O43513, sequence (O43513 whole entry, looked up): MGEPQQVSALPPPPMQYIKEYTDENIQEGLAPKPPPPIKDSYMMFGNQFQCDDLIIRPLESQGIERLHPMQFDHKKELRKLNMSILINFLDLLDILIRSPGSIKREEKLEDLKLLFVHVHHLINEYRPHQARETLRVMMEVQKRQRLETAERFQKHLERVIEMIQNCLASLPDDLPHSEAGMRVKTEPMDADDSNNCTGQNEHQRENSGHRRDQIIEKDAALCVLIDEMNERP
# UniProt O00214, sequence (O00214 whole entry, looked up): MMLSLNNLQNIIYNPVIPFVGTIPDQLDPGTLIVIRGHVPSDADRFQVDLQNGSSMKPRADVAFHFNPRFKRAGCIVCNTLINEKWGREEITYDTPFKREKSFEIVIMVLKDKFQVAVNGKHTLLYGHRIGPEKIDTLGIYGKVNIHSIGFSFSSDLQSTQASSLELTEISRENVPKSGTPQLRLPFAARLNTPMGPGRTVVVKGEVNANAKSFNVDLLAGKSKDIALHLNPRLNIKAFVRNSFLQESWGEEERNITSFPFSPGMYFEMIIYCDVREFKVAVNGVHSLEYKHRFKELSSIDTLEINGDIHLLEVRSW
# UniProt Q9H3F6, sequence (Q9H3F6 whole entry, looked up): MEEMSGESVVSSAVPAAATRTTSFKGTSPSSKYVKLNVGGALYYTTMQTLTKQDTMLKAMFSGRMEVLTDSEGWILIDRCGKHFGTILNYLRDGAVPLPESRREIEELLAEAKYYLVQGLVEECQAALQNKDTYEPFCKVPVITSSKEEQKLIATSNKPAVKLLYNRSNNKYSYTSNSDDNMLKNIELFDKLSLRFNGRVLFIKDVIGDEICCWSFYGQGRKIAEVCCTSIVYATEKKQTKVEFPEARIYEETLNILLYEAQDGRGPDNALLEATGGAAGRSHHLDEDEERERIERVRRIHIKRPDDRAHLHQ
# UniProt P20700, sequence (P20700 whole entry, looked up): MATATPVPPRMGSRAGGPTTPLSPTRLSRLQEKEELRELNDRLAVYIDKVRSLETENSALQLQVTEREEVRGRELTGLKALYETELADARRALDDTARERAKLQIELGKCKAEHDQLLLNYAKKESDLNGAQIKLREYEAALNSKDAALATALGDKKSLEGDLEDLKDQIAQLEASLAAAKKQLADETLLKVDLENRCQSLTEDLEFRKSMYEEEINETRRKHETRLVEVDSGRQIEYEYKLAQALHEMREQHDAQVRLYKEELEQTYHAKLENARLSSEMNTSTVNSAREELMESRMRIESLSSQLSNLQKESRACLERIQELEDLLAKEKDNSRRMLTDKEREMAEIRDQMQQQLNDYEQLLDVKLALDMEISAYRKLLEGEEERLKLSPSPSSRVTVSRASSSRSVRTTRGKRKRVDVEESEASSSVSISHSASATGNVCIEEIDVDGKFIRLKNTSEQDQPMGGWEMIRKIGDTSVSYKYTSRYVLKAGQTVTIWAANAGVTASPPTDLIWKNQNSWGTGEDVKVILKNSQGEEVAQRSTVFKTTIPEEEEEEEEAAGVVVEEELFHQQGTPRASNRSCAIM
# UniProt Q96GX5, sequence (Q96GX5 whole entry, looked up): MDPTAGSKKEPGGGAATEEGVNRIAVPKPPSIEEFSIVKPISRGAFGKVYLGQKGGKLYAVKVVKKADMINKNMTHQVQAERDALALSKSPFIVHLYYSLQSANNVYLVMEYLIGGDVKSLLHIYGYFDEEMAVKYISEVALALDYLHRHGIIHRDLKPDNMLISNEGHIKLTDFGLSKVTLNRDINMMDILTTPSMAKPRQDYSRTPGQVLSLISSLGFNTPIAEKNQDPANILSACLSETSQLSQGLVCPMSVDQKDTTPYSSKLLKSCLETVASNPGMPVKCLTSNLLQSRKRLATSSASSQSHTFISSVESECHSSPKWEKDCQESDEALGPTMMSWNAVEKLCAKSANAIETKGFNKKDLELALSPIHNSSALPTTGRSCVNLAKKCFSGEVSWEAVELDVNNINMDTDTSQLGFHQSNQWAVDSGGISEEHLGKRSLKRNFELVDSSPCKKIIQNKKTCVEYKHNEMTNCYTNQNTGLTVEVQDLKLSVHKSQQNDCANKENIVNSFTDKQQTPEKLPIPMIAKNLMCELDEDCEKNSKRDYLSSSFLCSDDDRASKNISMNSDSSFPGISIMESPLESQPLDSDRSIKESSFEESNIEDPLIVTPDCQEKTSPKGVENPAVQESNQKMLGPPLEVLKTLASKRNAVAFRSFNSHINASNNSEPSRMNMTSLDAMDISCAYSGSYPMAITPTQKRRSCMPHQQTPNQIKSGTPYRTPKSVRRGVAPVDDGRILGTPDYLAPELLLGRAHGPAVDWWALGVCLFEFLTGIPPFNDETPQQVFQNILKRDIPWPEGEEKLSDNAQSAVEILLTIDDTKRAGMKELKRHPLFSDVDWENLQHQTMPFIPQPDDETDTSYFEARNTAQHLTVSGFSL
# UniProt P46734, sequence (P46734 whole entry, looked up): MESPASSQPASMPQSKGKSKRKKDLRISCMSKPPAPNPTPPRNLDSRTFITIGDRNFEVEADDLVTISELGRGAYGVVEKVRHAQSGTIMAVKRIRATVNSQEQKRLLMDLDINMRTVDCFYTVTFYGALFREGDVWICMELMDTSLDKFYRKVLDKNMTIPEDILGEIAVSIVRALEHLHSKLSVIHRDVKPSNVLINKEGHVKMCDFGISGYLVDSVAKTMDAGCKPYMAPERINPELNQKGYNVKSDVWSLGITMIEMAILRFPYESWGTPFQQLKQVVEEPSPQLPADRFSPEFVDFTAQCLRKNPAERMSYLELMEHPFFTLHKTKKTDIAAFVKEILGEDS
Target,log2 fold change [1],log2 fold change [2],log2 fold change [3],log2 fold change [4],log2 fold change [5],log2 fold change [6],log2 fold change [7],log2 fold change [8],log2 fold change [9],log2 fold change [10]
KSR1 (UniProt Q8IVT5),0.035,-0.052,-0.052,-0.303,-0.228,-0.021,0.003,-0.129,-0.086,-0.233
IGFBP2 (UniProt P18065),-0.512,0.026,-0.034,0.142,-0.1,0.17,0.17,-0.095,-0.1,-0.135
KCTD10 (UniProt Q9H3F6),-0.059,-0.036,0.002,-0.088,0.056,0.074,0.012,0.153,0.058,-0.009
LMNB1 (UniProt P20700),-0.089,-0.004,0.037,-0.11,0.092,-0.117,-0.059,-0.074,0.105,-0.069
LTO1 (UniProt Q8WV07),-0.013,-0.004,-0.036,-0.072,0,0.039,-0.025,-0.02,-0.063,0.038
MARK3 (UniProt P27448),0.033,0.108,-0.125,-0.718 (active),-0.104,-0.11,-0.062,-0.046,-0.013,-0.075
LRBA (UniProt P50851),-0.047,0.053,-0.067,-0.022,-0.061,0.014,0.047,0.002,-0.06,0.024
MFSD5 isoform 2 (UniProt Q6N075),-0.126,0.009,0.054,0.055,-0.029,-0.057,-0.048,0.009,0.141,0.128
KDELR2 (UniProt P33947),-0.088,0.072,-0.069,0.035,0.097,-0.082,0.194,0.264,0.125,-0.049
MAN2B2 (UniProt Q9Y2E5),-0.302,,-0.171,0.057,0.013,-0.023,,-0.088,0.093,0.147
MAP4K5 (UniProt Q9Y4K4),-0.064,-0.001,0.136,-0.093,,-0.116,-0.125,0.019,-0.146,0.022
KCNK5 (UniProt O95279),-0.31,0.025,,,-0.472,,0.139,,-0.183,0.076
IMMP1L (UniProt Q96LU5),-0.024,,-0.044,0.059,0.098,0.03,0.068,0.071,0.02,0.048
MED12 isoform 2 (UniProt Q93074),-0.112,0.044,-0.038,0.068,-0.24,-0.058,,0.003,-0.071,-0.103
MELK (UniProt Q14680),-0.06,0.086,0.033,-1.04 (active),-0.149,0.14,-0.092,,0.097,
METAP1D (UniProt Q6UB28),-0.089,,-0.114,0.036,0.007,0.079,-0.034,-0.071,-0.023,0.028

Target,log2 fold change [1],log2 fold change [2],log2 fold change [3],log2 fold change [4],log2 fold change [5],log2 fold change [6],log2 fold change [7],log2 fold change [8],log2 fold change [9],log2 fold change [10]
MFSD11 (UniProt O43934),-0.047,-0.032,-0.038,0.046,-0.004,-0.119,0.17,,-0.047,0.063
MED7 (UniProt O43513),0.191,,-0.029,-0.041,-0.063,0.094,-0.05,0.069,0.271,
MCOLN3 (UniProt Q8TDD5),-0.03,-0.183,-0.289,-0.113,,0.041,,0.079,0.072,0.05
LGALS8 isoform 2 (UniProt O00214),0.107,0.079,,,0.013,,-0.253,,,-0.186
MASTL (UniProt Q96GX5),0.143,,0.014,0.002,-0.105,0.021,-0.052,0.276,,-0.093
IP6K1 (UniProt Q92551),0.02,0.033,,,-0.361,,0.024,0.116,-0.038,0.137
MCM10 (UniProt Q7L590),0.182,-0.044,0.046,-0.001,,-0.008,,,-0.155,0.09
KIF3B (UniProt O15066),0.007,0.122,,,-0.06,,0.002,-0.048,-0.07,0.115
MFSD8 (UniProt Q8NHS3),-0.006,-0.12,,,0.061,,-0.007,0.017,-0.042,-0.002
MAP2K3 isoform 3 (UniProt P46734),-0.071,0.096,-0.019,0.021,-0.04,-0.049,0.005,-0.083,0.08,-0.145
KMT2C isoform 3 (UniProt Q8NEZ4),-0.209,-0.041,-0.049,-0.093,0.043,0.001,0.094,-0.215,,0.083
MED8 isoform 2 (UniProt Q96G25),-0.026,,0.016,-0.015,0.034,-0.171,-0.086,0.013,0.012,-0.059
MBLAC1 (UniProt A4D2B0),-0.017,0.065,,,-0.129,,0.086,-0.125,0.094,-0.045
LENG8 (UniProt Q96PV6),-0.088,0.112,0.006,-0.036,-0.388,-0.146,-0.039,-0.031,,0.032
IL27RA (UniProt Q6UWB1),-0.098,,0.086,-0.06,0.055,-0.006,-0.039,-0.109,0.159,0.005

# — the supplement of paper PMC10849652
